This note sets out measurements from PubChem BioAssay (EPA / NIEHS).

Records with an inconclusive call do not appear. The source made the active and inactive calls. The calls were made as follows, unless noted: active = hit-call score of the fitted dose curve at least 0.9, where 1 is the maximum; inactive = score below 0.9.

Assay [1] can be described thus: ATG_Sox_CIS: Attagene CIS-FACTORIAL HepG2 Assay for human SRY-box transcription factor (SOX) (AID 2282960). As to conditions: HepG2 Attagene cis-factorial SOX reporter, mRNA; actives raise or lower the signal. A digest of the protocol: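 HepG2, cis reporter units, 24 h exposure. Reporter mRNA: RT-PCR → FAM labelling → HpaI → CE fluorescence. Bidirectional fit vs DMSO.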

Assay [2] concerns the target Transcription factor Sp1 (Homo sapiens) (UniProt P08047). The assay can be described thus: ATG_Sp1_CIS: Attagene CIS-FACTORIAL HepG2 Assay for human Specificity Protein 1 (Sp1) (AID 2282961). To be noted: HepG2 Sp1 cis-reporter transcription, actives raise or lower the signal. The gist of the method: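 Liver-derived HepG2 cells, cis-element reporter library, 24 h treatment; RNA isolated, cDNA amplified with reporter-specific primers, FAM-labeled fragments sized on capillary analyzer. DMSO baseline, bidirectional curve fit.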

Assay [3] in a line: ATG_SREBP_CIS: Attagene CIS-FACTORIAL HepG2 Assay for human Sterol Regulatory Element Binding (SREBP) (AID 2282962). As to conditions: HepG2 Attagene cis-factorial SREBP reporter, mRNA; actives raise or lower the signal. The gist of the method:
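Readout: fluorescent reporter-transcript peaks resolved by capillary electrophoresis after RT-PCR. Cells were human HepG2 carrying transfected cis-promoter reporter constructs, dosed for 24 h. Gain or loss of signal was fitted against DMSO controls.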

Assay [4] has as its target Signal transducer and activator of transcription 3 (Homo sapiens) (UniProt P40763). The assay can be described thus: ATG_STAT3_CIS: Attagene CIS-FACTORIAL HepG2 Assay for human Signal Transducer and Activator of Transcription 3 (STAT3) (AID 2282963). As to conditions: HepG2, Attagene cis-factorial STAT3 reporter transcription; actives raise or lower the signal. A digest of the protocol:
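Readout: fluorescent reporter mRNA fragments resolved by capillary electrophoresis. Setup: HepG2 transfected with MRTUs reporting endogenous transcription-factor activity, dosed 24 h. Gain or loss of signal fitted bidirectionally against DMSO control.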

Assay [5] can be described thus: ATG_TA_CIS: Attagene CIS-FACTORIAL HepG2 Assay for human TA Basal Promoter (AID 2282964). As to conditions: HepG2 Attagene CIS-factorial TA basal promoter reporter; actives raise or lower the signal. The gist of the method: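 Steps: transfect HepG2 with MRTUs; dose 24 h; isolate RNA, DNase-treat, reverse-transcribe; PCR and FAM-label reporter cDNA; digest with HpaI 2h at 37 C; run capillary electrophoresis. Activity fitted both directions against DMSO.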

Assay [6] in a line: ATG_TCF_b_cat_CIS: Attagene CIS-FACTORIAL HepG2 Assay for human T-Cell-Factor with beta-catenin (TCF/b-cat) (AID 2282965). To be noted: HepG2 TCF/beta-catenin cis-reporter transcription, actives raise or lower the signal. The gist of the method:
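Cells of the HepG2 line carry transiently transfected reporter units whose promoters respond to endogenous factors. Twenty-four hours post-dosing, reporter mRNA induction is measured by fluorescent RT-PCR and capillary electrophoresis, with DMSO as baseline.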

The nature of assay [7]: ATG_TAL_CIS: Attagene CIS-FACTORIAL HepG2 Assay for human TAL Basal Promoter (AID 2282966).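 Also: background control endpoint measuring basal TAL promoter reporter mRNA not a specific factor.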 To be noted: HepG2 Attagene cis-factorial TAL promoter reporter; actives raise or lower the signal. The gist of the method: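 Transiently transfected HepG2 (cis-regulated reporter units), 24 h treatment, mRNA read by fluorescent CE after RT-PCR; bidirectional fit, DMSO baseline.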

Assay [8] in a line: ATG_TGFb_CIS: Attagene CIS-FACTORIAL HepG2 Assay for human Transforming Growth Factor (TGF) (AID 2282967). To be noted: HepG2 Attagene CIS TGFb reporter, mRNA transcription; actives raise or lower the signal. The gist of the method:
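Cells were dosed for 24 hours, after which total RNA was reverse-transcribed and reporter sequences amplified, labeled and sized by capillary electrophoresis. Activity was fitted in both directions against DMSO.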

Assay [9] in a line: ATG_VDRE_CIS: Attagene CIS-FACTORIAL HepG2 Assay for human Vitamin D Receptor Element (VDRE) (AID 2282968). As to conditions: HepG2 VDRE cis-reporter transcription, actives raise or lower the signal. A digest of the protocol: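 Transient MRTU transfection of HepG2, 24 h compound exposure. Readout: reporter transcripts via RT-PCR and capillary electrophoresis, fluorescence. Bidirectional fit vs DMSO.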

The target in assay [10] is X-box-binding protein 1 (Homo sapiens) (UniProt P17861). The assay can be described thus: ATG_Xbp1_CIS: Attagene CIS-FACTORIAL HepG2 Assay for human X-box Binding Protein 1 (XBP1) (AID 2282972). To be noted: HepG2 XBP1 cis-element reporter, Attagene multiplex; actives raise or lower the signal. The gist of the method:
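Read-out: fluorescent reporter mRNA fragments resolved by capillary electrophoresis after RT-PCR. Human HepG2 liver cells carried transfected cis-promoter reporter units and were exposed to chemicals for 24 hours. Gain or loss of signal fitted relative to DMSO baseline.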

A short description of assay [11]: ATG_M_19_TRANS: Attagene TRANS-FACTORIAL HepG2 Assay for M19 Transcription Factor (Internal Marker) (AID 2282974; active = hit-call score of the fitted dose curve at least 0.9, where 1 is the maximum). To be noted: HepG2 Attagene TRANS-FACTORIAL M19 internal marker reporter. The gist of the method:
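Transfected HepG2 (GAL4-UAS MRTUs), 24 h compound, TriZol RNA, DNase-treated RT, reporter PCR, FAM label, HpaI digest, CE fluorescence; gain vs DMSO.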

Assay [12] in a line: ATG_GAL4_TRANS: Attagene TRANS-FACTORIAL HepG2 Assay for GAL4 (Internal Marker) (AID 2282976; active = hit-call score of the fitted dose curve at least 0.9, where 1 is the maximum). As to conditions: HepG2 Attagene TRANS GAL4 internal marker reporter. The gist of the method: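 HepG2 cells transiently transfected with multiplexed GAL4-UAS reporter constructs were dosed for 24 h. Reporter mRNA was measured by RT-PCR, 6-FAM primer extension, HpaI digestion and capillary electrophoresis, and gain of signal was fitted relative to DMSO.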

In assay [13] the target is Glucocorticoid receptor (Homo sapiens) (UniProt P04150). The assay can be described thus: ATG_GR_TRANS: Attagene TRANS-FACTORIAL HepG2 Assay for human Glucocorticoid Receptor (GR) (AID 2282978; active = hit-call score of the fitted dose curve at least 0.9, where 1 is the maximum;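 also: activators score as hits since higher reporter transcript over DMSO is fitted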). To be noted: HepG2 Attagene TRANS GR reporter, mRNA transcription. The gist of the method:
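After 24 h incubation with test chemical, transfected HepG2 cells were lysed for RNA; reporter cDNA was amplified, FAM-labelled, HpaI-digested and sized on a capillary analyser. Signal gain relative to DMSO was scored.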

Assay [14] concerns the target Oxysterols receptor LXR-beta (Homo sapiens) (UniProt P55055). The assay can be described thus: ATG_LXRb_TRANS: Attagene TRANS-FACTORIAL HepG2 Assay for human Liver X Receptor beta (LXRb) (AID 2282981; active = hit-call score of the fitted dose curve at least 0.9, where 1 is the maximum). To be noted: HepG2 Attagene TRANS GAL4-LXRb reporter, mRNA. The gist of the method: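 Readout: fluorescent reporter mRNA fragments resolved by capillary electrophoresis after RT-PCR. System: transiently transfected human HepG2, exogenous LXRb-Gal4 chimera driving GAL4-UAS reporter, 24 h dosing. Activity fitted upward against DMSO baseline.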

Assay [15] deals with Estrogen receptor (Homo sapiens) (UniProt P03372). The assay can be described thus: ATG_ERa_TRANS: Attagene TRANS-FACTORIAL HepG2 Assay for human Estrogen Receptor alpha (ERa) (AID 2282970; active = hit-call score of the fitted dose curve at least 0.9, where 1 is the maximum). To be noted: HepG2 Attagene TRANS ERa GAL4 reporter, mRNA. The gist of the method: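 One of 30 multiplexed endpoints from a HepG2 TRANS system, this one reports ERa-Gal4-driven reporter mRNA. Transcripts were quantified 24 hours post-dosing by fluorescent RT-PCR and capillary electrophoresis, with activity scored as induction over DMSO.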

Assay [16] has as its target Bile acid receptor (Homo sapiens) (UniProt Q96RI1). Kind of assay: ATG_FXR_TRANS: Attagene TRANS-FACTORIAL HepG2 Assay for Farnesoid X Receptor (FXR) (AID 2282979; active = hit-call score of the fitted dose curve at least 0.9, where 1 is the maximum;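 also: hits raise reporter mRNA above DMSO so AC50 marks FXR activation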). As to conditions: HepG2 Attagene TRANS FXR-GAL4 reporter transcription. The gist of the method:
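HepG2 cells transiently transfected with reporter constructs in which a chimeric FXR-GAL4 protein drives a GAL4-UAS reporter; 24 h compound exposure. Reporter mRNA measured by RT-PCR, FAM labelling, HpaI digestion and capillary electrophoresis; gain-of-signal versus DMSO.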

The target of assay [17] is Nuclear receptor subfamily 1 group I member 3 (Homo sapiens) (UniProt Q14994). Kind of assay: ATG_CAR_TRANS: Attagene TRANS-FACTORIAL HepG2 Assay for human Constitutive Androstane Receptor (CAR) (AID 2282969; active = hit-call score of the fitted dose curve at least 0.9, where 1 is the maximum;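 also: activators raise reporter mRNA above DMSO so AC50 marks induction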). To be noted: HepG2 Attagene TRANS-FACTORIAL CAR reporter. A digest of the protocol:
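Transiently transfected HepG2, multiplex TRANS reporters (CAR-Gal4 chimera driving GAL4-UAS reporter). 24 h dosing. Readout: reporter transcript by RT-PCR + capillary electrophoresis, fluorescence intensity; positive direction vs DMSO.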

Assay [18] deals with Androgen receptor (Homo sapiens) (UniProt P10275). Kind of assay: ATG_AR_TRANS: Attagene TRANS-FACTORIAL HepG2 Assay for human Androgen Receptor (AR) (AID 2282973; active = hit-call score of the fitted dose curve at least 0.9, where 1 is the maximum). To be noted: HepG2 Attagene TRANS-FACTORIAL AR reporter transcription. The gist of the method:
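HepG2 cells transiently transfected with multiplexed GAL4-UAS reporter units and chimeric NR-Gal4 fusion; 24 h compound exposure. Reporter mRNA measured by RT-PCR, 6-FAM labelling, HpaI digestion and capillary electrophoresis; gain-of-signal fitted relative to DMSO baseline.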

Assay [19] concerns the target Oxysterols receptor LXR-alpha (Homo sapiens) (UniProt Q13133). The assay can be described thus: ATG_LXRa_TRANS: Attagene TRANS-FACTORIAL HepG2 Assay for human Liver X Receptor alpha (LXRa) (AID 2282980; active = hit-call score of the fitted dose curve at least 0.9, where 1 is the maximum). As to conditions: HepG2 Attagene TRANS reporter, LXRa transactivation. The gist of the method: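 HepG2 cells were transiently transfected with multiplexed reporter units driven by chimeric LXRa–GAL4 fusion proteins, then dosed for 24 h. Reporter mRNA was quantified by RT-PCR, fluorescent labelling and capillary electrophoresis; gain of signal fitted against DMSO baseline.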

Estrogen receptor (Homo sapiens), sequence (P03372 whole entry, looked up, the tested form may be a part): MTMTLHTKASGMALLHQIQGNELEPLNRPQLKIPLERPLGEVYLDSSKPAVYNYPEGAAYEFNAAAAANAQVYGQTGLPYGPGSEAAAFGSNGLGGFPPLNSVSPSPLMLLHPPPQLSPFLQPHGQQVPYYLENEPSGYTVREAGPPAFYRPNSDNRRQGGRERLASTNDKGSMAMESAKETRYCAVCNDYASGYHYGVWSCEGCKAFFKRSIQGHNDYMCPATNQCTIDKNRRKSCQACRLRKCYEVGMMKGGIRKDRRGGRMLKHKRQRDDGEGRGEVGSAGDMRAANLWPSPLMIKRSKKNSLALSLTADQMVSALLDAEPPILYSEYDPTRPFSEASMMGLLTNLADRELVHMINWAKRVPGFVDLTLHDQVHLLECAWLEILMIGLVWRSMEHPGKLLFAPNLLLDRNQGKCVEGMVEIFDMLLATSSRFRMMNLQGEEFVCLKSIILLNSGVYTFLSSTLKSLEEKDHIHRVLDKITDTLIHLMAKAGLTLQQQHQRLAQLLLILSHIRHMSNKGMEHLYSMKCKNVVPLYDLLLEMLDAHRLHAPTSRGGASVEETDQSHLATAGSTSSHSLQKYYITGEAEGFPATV
Transcription factor Sp1 (Homo sapiens), sequence (P08047 whole entry, looked up, the tested form may be a part): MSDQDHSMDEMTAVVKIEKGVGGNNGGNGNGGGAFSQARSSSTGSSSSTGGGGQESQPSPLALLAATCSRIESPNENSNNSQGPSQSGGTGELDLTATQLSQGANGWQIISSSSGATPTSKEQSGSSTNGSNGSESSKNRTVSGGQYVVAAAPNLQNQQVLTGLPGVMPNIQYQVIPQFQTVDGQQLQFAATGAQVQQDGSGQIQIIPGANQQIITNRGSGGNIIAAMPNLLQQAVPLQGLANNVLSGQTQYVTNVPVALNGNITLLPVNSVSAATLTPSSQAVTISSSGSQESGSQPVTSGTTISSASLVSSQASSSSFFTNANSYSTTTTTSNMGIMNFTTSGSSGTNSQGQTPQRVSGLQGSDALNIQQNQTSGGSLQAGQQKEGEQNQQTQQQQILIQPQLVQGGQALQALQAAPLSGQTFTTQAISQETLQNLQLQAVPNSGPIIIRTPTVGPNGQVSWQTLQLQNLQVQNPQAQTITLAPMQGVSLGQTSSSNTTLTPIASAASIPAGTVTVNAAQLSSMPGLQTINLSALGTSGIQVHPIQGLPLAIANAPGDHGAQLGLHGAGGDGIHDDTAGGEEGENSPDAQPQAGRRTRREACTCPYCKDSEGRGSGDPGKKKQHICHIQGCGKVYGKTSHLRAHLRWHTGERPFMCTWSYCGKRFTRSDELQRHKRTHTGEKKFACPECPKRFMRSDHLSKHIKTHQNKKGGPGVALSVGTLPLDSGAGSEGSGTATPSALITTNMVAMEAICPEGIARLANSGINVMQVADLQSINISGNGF
Signal transducer and activator of transcription 3 (Homo sapiens), sequence (P40763 whole entry, looked up, the tested form may be a part): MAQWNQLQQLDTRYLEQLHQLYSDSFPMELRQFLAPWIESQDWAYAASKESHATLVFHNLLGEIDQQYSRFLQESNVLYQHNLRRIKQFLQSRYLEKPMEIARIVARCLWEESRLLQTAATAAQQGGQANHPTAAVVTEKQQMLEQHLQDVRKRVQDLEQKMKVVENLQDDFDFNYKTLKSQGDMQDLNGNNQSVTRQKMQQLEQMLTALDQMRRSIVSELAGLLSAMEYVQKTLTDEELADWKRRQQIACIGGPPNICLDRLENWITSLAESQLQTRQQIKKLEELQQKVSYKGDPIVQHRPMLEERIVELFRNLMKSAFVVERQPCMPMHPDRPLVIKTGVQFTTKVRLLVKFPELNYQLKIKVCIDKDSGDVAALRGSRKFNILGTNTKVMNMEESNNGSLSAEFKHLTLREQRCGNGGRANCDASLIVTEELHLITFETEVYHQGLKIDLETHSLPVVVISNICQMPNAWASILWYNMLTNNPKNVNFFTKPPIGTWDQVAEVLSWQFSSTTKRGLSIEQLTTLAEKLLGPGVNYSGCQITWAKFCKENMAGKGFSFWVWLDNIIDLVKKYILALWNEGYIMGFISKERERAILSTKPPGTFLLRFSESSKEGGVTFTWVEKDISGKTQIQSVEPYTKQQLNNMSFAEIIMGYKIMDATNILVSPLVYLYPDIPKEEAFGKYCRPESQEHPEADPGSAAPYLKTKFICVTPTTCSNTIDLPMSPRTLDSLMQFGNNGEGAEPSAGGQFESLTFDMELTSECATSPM
X-box-binding protein 1 (Homo sapiens), sequence (P17861 whole entry, looked up, the tested form may be a part): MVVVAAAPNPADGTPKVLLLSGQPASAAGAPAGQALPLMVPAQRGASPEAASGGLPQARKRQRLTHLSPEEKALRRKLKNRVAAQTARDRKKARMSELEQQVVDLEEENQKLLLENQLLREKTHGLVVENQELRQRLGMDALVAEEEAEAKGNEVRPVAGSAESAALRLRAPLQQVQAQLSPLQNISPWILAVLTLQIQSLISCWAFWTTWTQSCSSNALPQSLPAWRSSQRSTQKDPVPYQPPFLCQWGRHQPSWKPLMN
Glucocorticoid receptor (Homo sapiens), sequence (P04150 whole entry, looked up): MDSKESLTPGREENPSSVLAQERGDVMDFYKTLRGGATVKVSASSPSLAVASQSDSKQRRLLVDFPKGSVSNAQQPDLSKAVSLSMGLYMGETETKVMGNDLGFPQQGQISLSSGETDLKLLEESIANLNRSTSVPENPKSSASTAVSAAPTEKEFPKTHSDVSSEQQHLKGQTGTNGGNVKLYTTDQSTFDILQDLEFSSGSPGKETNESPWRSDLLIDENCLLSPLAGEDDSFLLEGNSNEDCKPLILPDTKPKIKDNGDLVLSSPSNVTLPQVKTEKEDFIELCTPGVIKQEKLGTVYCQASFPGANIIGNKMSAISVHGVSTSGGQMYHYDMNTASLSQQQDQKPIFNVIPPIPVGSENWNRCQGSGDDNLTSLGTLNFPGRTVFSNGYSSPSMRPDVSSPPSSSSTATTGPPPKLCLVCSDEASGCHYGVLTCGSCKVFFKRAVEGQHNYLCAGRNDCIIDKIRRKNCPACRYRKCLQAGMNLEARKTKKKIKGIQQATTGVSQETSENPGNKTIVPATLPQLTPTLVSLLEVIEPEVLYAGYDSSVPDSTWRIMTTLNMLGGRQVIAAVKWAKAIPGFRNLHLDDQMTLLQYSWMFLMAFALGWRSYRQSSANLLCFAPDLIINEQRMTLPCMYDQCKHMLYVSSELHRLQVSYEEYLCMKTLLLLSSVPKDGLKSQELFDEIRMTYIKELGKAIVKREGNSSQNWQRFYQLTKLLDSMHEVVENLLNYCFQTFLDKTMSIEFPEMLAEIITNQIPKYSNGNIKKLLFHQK
Oxysterols receptor LXR-alpha (Homo sapiens), sequence (Q13133 whole entry, looked up, the tested form may be a part): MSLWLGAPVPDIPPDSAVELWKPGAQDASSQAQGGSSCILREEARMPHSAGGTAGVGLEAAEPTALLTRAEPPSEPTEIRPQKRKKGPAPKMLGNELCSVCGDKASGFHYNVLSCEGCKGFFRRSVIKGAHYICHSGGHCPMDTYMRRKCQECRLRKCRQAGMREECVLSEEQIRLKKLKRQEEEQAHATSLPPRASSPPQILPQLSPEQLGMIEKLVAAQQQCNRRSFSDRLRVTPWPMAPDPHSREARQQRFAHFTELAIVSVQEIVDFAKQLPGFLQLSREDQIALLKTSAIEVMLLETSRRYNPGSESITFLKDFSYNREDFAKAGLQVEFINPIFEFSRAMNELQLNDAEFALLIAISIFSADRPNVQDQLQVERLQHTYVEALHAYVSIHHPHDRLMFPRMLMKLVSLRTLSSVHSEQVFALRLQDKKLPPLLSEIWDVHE
Bile acid receptor (Homo sapiens), sequence (Q96RI1 whole entry, looked up, the tested form may be a part): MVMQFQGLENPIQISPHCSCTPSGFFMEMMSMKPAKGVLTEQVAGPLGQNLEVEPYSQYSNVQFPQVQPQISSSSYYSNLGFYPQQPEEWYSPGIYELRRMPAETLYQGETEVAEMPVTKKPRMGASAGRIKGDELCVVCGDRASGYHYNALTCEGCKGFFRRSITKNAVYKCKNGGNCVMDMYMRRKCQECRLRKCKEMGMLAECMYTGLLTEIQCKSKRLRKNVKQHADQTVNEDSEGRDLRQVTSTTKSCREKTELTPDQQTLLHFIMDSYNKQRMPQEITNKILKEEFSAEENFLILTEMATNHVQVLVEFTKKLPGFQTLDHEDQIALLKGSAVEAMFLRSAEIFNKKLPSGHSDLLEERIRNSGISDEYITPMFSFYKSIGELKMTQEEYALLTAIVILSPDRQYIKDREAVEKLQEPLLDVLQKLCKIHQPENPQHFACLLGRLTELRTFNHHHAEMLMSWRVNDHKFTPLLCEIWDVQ
Oxysterols receptor LXR-beta (Homo sapiens), sequence (P55055 whole entry, looked up, the tested form may be a part): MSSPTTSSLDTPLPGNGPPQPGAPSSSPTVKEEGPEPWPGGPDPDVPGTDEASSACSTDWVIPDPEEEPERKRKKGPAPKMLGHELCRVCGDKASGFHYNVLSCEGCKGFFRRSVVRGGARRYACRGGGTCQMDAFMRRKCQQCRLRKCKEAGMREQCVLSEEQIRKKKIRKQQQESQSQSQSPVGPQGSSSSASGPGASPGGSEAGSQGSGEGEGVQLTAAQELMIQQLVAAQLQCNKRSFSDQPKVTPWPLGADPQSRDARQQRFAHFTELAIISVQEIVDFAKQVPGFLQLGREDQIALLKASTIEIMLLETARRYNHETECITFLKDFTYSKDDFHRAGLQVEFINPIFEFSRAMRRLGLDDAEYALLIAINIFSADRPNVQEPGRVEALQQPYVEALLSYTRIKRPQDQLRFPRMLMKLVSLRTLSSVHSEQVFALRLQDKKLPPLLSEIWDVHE
Nuclear receptor subfamily 1 group I member 3 (Homo sapiens), sequence (Q14994 whole entry, looked up, the tested form may be a part): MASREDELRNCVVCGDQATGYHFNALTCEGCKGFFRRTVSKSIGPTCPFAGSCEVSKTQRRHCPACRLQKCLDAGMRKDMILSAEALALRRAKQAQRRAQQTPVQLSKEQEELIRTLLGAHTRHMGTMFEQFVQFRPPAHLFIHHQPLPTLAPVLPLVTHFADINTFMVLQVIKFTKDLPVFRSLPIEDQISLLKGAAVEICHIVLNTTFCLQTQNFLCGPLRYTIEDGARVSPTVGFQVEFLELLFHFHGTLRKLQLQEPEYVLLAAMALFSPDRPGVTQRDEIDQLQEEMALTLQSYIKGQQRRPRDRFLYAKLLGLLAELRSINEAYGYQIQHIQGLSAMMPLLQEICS

On to `C[C@]12CC[C@H](O)CC1=CC[C@@H]1[C@@H]2CC[C@]2(C)C(=O)CC[C@@H]12`, for which the result in assay [1], in [2], in assay [3], in assay [4], in [5] and in [6] was inactive. Besides, the compound was called inactive in [7], in assay [8], in assay [9], in [10], in assay [11] and in assay [12]. The call in assay [13] and in assay [14] was inactive.
Regarding `CC(C)(OO)c1ccccc1`, the compound was classed as inactive in assay [1], in assay [2], in assay [3], in assay [4], in assay [5] and in assay [6]. Further, the result in assay [7], in [8], in assay [9], in assay [10], in assay [11] and in [12] was inactive. The compound was called inactive in assay [13] and in assay [16]. In addition, the AC50 (commonly the concentration giving half of the maximal activity seen) in assay [15] is 100 µM (active).
Regarding `COP(=S)(OC)Oc1cc(Cl)c(Cl)cc1Cl`, the compound was classed as inactive in assay [1], in assay [2], in assay [3], in assay [4], in assay [5] and in assay [6]. The compound was called inactive in assay [7], in assay [17], in [10], in assay [18], in assay [13] and in [19]. Besides, the outcome in assay [14] was inactive. The values for the AC50 in assay [8] and in assay [15] were 79.6 µM (active) and 36.3 µM (active), respectively.
For the compound `C1CCC(NC2CCCCC2)CC1`, the outcome in assay [1], in assay [2], in assay [3], in [4], in [5] and in [6] was inactive. Moreover, the result in assay [7], in assay [8], in [9], in [10], in [11] and in assay [19] was inactive.
Consider `O=C(OC1CCCCC1)c1ccccc1C(=O)OC1CCCCC1`, for which the result in [1], in assay [2], in [3], in assay [4], in assay [6] and in assay [7] was inactive. The call in assay [10], in assay [13] and in assay [16] was inactive. The AC50 was 29.1 µM (active) in [5], 62.1 µM (active) in [8], 2.82 µM (active) in [9] and 3.1 µM (active) in assay [15].
